Measured values published in the supplement of paper PMC3334620.
Over roughly 33,000 sequences, “E-score (-0.5 to 0.5)” has its median near -0.01; the highest 2% begin near 0.26. The list comes from a sample in which the highest values are over-represented; it also holds similar and randomly drawn sequences.

Target: Ste12 (UniProt P13574)
Experiment: PBM E-score (8-mer binding enrichment) (E-score (-0.5 to 0.5)); higher = stronger / more preferred TF binding
Details: protein concentration: 200 nM; construct: GST-DNA-binding domain
Protocol: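 Universal 'all 10-mer' protein binding microarrays (Agilent AMADID 015681) probed with GST-tagged S. cerevisiae TFs (full-length or DBD) made by in vitro transcription/translation (PURExpress), about 100-200 nM. Bound TF was detected with fluorescent anti-GST. Each ungapped 8-mer (which stands for itself and its reverse complement) is scored by the PBM enrichment score (E-score), a modified Wilcoxon-Mann-Whitney statistic from -0.5 to +0.5, computed with the Universal PBM Analysis Suite. Scale: above 0.35 generally sequence-specific binding.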

Chain of UniProt P13574 (P13574 whole entry): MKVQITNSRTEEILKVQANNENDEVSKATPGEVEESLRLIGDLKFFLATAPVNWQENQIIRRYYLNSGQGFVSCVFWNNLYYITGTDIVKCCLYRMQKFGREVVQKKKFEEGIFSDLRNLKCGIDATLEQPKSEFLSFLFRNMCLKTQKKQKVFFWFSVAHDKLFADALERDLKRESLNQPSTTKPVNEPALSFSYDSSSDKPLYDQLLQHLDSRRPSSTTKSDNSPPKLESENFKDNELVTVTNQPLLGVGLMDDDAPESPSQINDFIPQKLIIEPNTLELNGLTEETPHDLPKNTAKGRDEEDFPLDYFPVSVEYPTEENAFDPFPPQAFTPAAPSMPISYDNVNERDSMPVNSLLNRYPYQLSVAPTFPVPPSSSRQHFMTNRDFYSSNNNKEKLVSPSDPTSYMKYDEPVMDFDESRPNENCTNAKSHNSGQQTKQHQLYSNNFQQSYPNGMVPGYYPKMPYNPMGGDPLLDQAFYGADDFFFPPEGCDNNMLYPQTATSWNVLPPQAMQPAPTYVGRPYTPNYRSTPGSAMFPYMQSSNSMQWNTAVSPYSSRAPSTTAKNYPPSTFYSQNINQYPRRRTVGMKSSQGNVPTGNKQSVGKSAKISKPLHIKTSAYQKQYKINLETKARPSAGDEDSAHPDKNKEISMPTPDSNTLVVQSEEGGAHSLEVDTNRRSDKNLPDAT

| Sequence | PBM E-score |
| --- | --- |
| ATAGAAAC | 0.189 |
| ACCCTCCA | -0.0426 |
| CAGTTTAC | -0.053 |
| ATCCCCGC | 0.249 |
| ACCAAAAC | 0.235 |
| CAAACACC | 0.121 |
| AAACAAGT | 0.149 |
| CCATTTCG | -0.219 |
| CATTAGTA | 0.071 |
| CCAATCCG | 0.281 |
| CTTATTTA | 0.171 |
| CCCGCGCC | 0.168 |
| ATACACAG | -0.054 |
| CGCGGGAC | 0.012 |
| AGCGCTAT | 0.0744 |
| AATTAAGT | 0.118 |
| GCCGCGGC | 0.29 |
| TAAAAATA | 0.318 |
| AATGTTTC | 0.318 |
| CATGGGAA | -0.0149 |
| CACTTAAA | 0.287 |
| ACCTGCTC | -0.0508 |
| TACCTATA | 0.106 |
| CGGCGAAC | 0.0131 |
| ATCCGATG | 0.277 |
| ACTTTAAG | 0.225 |

| Sequence | PBM E-score |
| --- | --- |
| ATTGAAAT | 0.233 |
| CCCGAAAG | 0.00951 |
| ACTATAAA | 0.241 |
| ATTTTCAA | 0.193 |
| CTCTTTAA | -0.122 |
| CGGTTTGC | 0.0736 |
| GAACTCCC | 0.0278 |
| AAACCCGA | 0.336 |
| ATATAAAA | 0.307 |
| GTGTAAGA | 0.058 |
| ACCTAAAT | 0.11 |
| GCCCCTCC | 0.445 |
| ATTTTCCG | 0.318 |
| AAAATCTC | 0.119 |
| CAAACTAA | 0.265 |
| ATTTTTGC | 0.236 |
| CAACAGTG | 0.104 |
| AGCTGAAA | 0.264 |
| ACAACTGA | 0.293 |
| ACAGAATA | 0.0915 |
| GGCTCACC | -0.244 |
| ATCCCCTG | -0.157 |
| AGAACAAT | 0.247 |
| CACTCAAA | 0.0429 |
| TAATTAGA | 0.161 |
| ACTTTAAA | 0.275 |

| Sequence | PBM E-score |
| --- | --- |
| GCCAAAGA | -0.0779 |
| ATTCCACC | 0.113 |
| CAAACATC | 0.192 |
| CGCTCGAA | -0.0852 |
| ACGCGCGC | 0.122 |
| CTTTGACA | -0.0728 |
| CTCGCACC | -0.103 |
| AGGTTTCC | -0.0692 |
| GTTTGAGA | 0.311 |
| AAAGTGGG | 0.182 |
| CATTTATA | 0.189 |
| CTTGTTTA | 0.0423 |
| GAAAGCTC | -0.201 |
| GAAAAAAA | 0.369 |
| GGATTTAA | 0.243 |
| CACTGGAA | -0.101 |
| CAAACGCA | -0.133 |
| TCGGTACA | 0.0794 |
| GGCGTGGA | -0.0873 |
| CTTGAGAC | 0.158 |
| CATTTAAC | 0.212 |
| TGTGGAAA | 0.286 |
| AAAAGTGG | 0.139 |
| ACTGAGGG | -0.101 |
| AAGTTTTA | 0.287 |
| ATTAAATC | 0.248 |

| Sequence | PBM E-score |
| --- | --- |
| AGGTTTCG | 0.144 |
| ACTAAAGC | 0.0971 |
| GAGGATTA | 0.0342 |
| ACAAAAAA | 0.311 |
| AGTTTGCG | 0.122 |
| GCATATCA | 0.0522 |
| ATATTTAA | 0.347 |
| GCCGCGGA | 0.0303 |
| CCCGTTTC | 0.274 |
| AATTTATC | 0.281 |
| CCATACCC | 0.128 |
| AAGAAAAC | 0.275 |
| AATATAAT | 0.138 |
| ACAATTAT | 0.212 |
| ATGGTTTG | 0.0887 |
| CAAATGAA | 0.238 |
| AAAAGAAT | 0.266 |
| CGAGGTAG | -0.219 |
| AACGGTGA | -0.122 |
| CGTTTGAG | 0.111 |
| ACTAGTCC | -0.104 |
| GCATCCGA | -0.0885 |
| TATCGAAA | 0.258 |
| CGCTGAAA | 0.251 |
| GCGCGCGA | 0.154 |
| AACCACTA | -0.00019 |

| Sequence | PBM E-score |
| --- | --- |
| CGAAACGA | 0.205 |
| GCCTCCCC | 0.305 |
| ATTAATGG | 0.219 |
| AAAACAGG | -0.0182 |
| CGAACGCG | 0.0317 |
| CCTAGAGC | -0.189 |
| TAATTAAA | 0.173 |
| ATTTGAAC | 0.123 |
| TAAACTTA | 0.168 |
| AGGCTTCG | -0.158 |
| CGAGTCAC | -0.0334 |
| CGCTCTTC | 0.00173 |
| ACATAGGA | -0.0111 |
| CAAGGAGG | -0.075 |
| GTGTATCA | 0.301 |
| AAAACCTT | 0.142 |
| GTCGAAGA | -0.0112 |
| TATAAAGA | 0.0307 |
| GATCCCCA | 0.0544 |
| ATGTTCAC | 0.0173 |
| CTTTAGCC | -0.029 |
| CTGAAAAA | 0.0763 |
| CCCGCGGC | 0.224 |
| ACAGTGCC | -0.0356 |
| CAGCGATC | -0.00075 |
| GTGTTACA | 0.19 |

| Sequence | PBM E-score |
| --- | --- |
| CAAAAAAC | 0.298 |
| CCCCAAGC | 0.176 |
| AATCAGAG | 0.0937 |
| AGGTGATA | 0.0763 |
| CATTCATC | 0.125 |
| AAACAAAC | 0.263 |
| ACTAGGTC | -0.114 |
| AGATAAAA | 0.245 |
| ATCAGCCA | -0.0331 |
| ACAAGAAA | 0.28 |
| AATGTAAT | 0.187 |
| ATTTAAAT | 0.327 |
| ACGGAGTG | -0.043 |
| GTGATAAA | 0.131 |
| ATCTTCAC | 0.145 |
| ACGCTCTC | -0.122 |
| TGTTGTAA | 0.28 |
| CCCGGCGG | 0.0682 |
| CTAACGCA | -0.0702 |
| GGCAATGA | -0.192 |
| ATATCATC | 0.141 |
| GCGTCCAA | -0.13 |
| GACTTAGA | -0.272 |
| ACCCCGCC | 0.41 |
| ACATCTTC | 0.261 |
| CTATGAAG | 0.0327 |

| Sequence | PBM E-score |
| --- | --- |
| ACTGGGAA | 0.0846 |
| CCGCGCGG | 0.321 |
| TAAATAAA | 0.228 |
| AAAATATG | 0.241 |
| AACGAAAT | 0.169 |
| CTTGTGTA | 0.0226 |
| AATTAGGA | 0.145 |
| TAATCGAA | 0.185 |
| ACAAACAA | 0.0589 |
| GCTTTTAA | -0.0048 |
| TCAGACGA | -0.0271 |
| TAAAATAA | 0.269 |
| ATGTCTCG | -0.114 |
| ATGTTTAG | 0.214 |
| GTGTTTCA | 0.489 |
| AATACAAG | 0.302 |
| GCCCCGAC | -0.135 |
| ATGTAAAA | 0.349 |
| CCTAGACG | -0.134 |
| AAACCCAA | 0.349 |
| ATTTATTG | 0.0911 |
